# Reference: PubChem BioAssay AID651635 (National Center for Advancing Translational Sciences (NCATS), 2012)
# In all, about 400,000 compounds went through this assay and about 1,900 (0.47%) were called active. Not shown: some 14% with an inconclusive outcome. The call rests on the fitted dose curve; in most records, active means well fitted cell-killing curve with a large enough effect; inconclusive means small, poorly fitted or top-dose-only effect, or effect the other way; inactive means no such curve, though single readings can be large or run the other way. What follows is part of a selection rich in actives, with near analogues and random picks from the rest. A call without a number means that no potency is given here.
# Test: Viability Counterscreen for Primary qHTS for Inhibitors of ATXN expression; further: nearly all actives have a fitted effect of over 40% in size
# Conditions: S2 cells (HEK-293 line with an ATXN2-luciferase reporter) viability, CellTiter-Fluor protease fluorescence, 24 h; series mostly up to 56.7 µM
# Potency means the concentration at half of the fitted maximal effect.
row,Compound,Potency
1,COc1ccc(-c2nc3nc(C)cc(C)n3c2Nc2c(C)cccc2C)cc1,28.2 µM (active)
2,CC(C)(C)C1CCc2c(sc(NC(=O)c3ccccc3F)c2C(=O)N2CCCCC2)C1 (stereo not drawn),inactive
3,O=C1/C(=C\c2ccc([N+](=O)[O-])cc2)CS(=O)(=O)C/C1=C/c1ccc([N+](=O)[O-])cc1,2.67 µM (active)
4,C/C(CC1CC(C)(C)OC1=O)=N/Nc1nc(-c2ccccc2)cs1 (stereo not drawn),inactive
5,FC(F)(F)c1cccc(-c2cn[nH]c2C2CCCN(Cc3cccn3-c3ccccn3)C2)c1 (stereo not drawn),inactive
6,CCCCN1CC(c2nc3ccccc3n2CCCCOc2ccc(C)cc2C)CC1=O (stereo not drawn),25.1 µM (active)
7,CCCOc1ccc(F)cc1-c1cc(C(=O)NCc2ccc(F)cc2)[nH]n1,inactive
8,CO/N=C(\C(=O)N[C@@H]1C(=O)N2C(C(=O)O)=C(C[N+]3(C)CCCC3)CS[C@H]12)c1csc(N)n1,inactive
9,CCC(CO)Oc1cc(NC(=O)c2ccc(Cl)cc2)c2ncn(C(C)C)c2c1 (stereo not drawn),inactive
10,N#Cc1ccc(Oc2cc(C(F)(F)F)nc(-c3ccccn3)n2)cc1,inactive
11,Cc1cc(C)cc(CN2CCc3nnc(C(NS(C)(=O)=O)C(C)C)n3CC2)c1 (stereo not drawn),inactive
12,COc1ccccc1CCNS(=O)(=O)c1cn(C)nc1C,inactive
13,COC(=O)c1ccc(CN2C(=O)C(Cc3ccccc3)ON=C2c2ncccc2C)o1 (stereo not drawn),inactive
14,COc1cc(-c2cccnc2)cc2c1OCCN(C(=O)Cc1csc(C)n1)C2,inactive
15,CC(C)n1cnc2c(NCc3ccccc3)cc(OCC3CCN(C)CC3)cc21,31.6 µM (active)
16,Cc1ccc(/C=N/NC(=O)C2=NNC(c3ccccc3)(c3ccccc3)C2)c(O)c1,inactive
17,COC(=O)c1nc(NC(=O)c2ccccc2)n[nH]1,inactive
18,CS(=O)(=O)NC(=O)CCC/C=C\C[C@H]1C(=O)C[C@@H](O)[C@@H]1/C=C/[C@H](O)COc1ccccc1,inactive
19,CCOC(=O)/C(=C\c1ccc([N+](=O)[O-])cc1)C(=O)c1cc(C(C)=O)c(Nc2ccccc2)s1,31.6 µM (active)
20,CCOP(=O)(OCC)C(Cc1ccccc1)N=C(c1ccccc1)c1ccccc1 (stereo not drawn),inactive
21,COc1ccc(-c2cc(C)nc3nc(N)nn23)cc1,inactive
22,CCc1ccc2c(c1)NC(=O)C2(C)Cc1ccc(OC(F)(F)F)cc1 (stereo not drawn),20 µM (active)
23,COc1ccc(-n2nc3c(N4CCC(C(=O)NCc5ccccc5)CC4)nnc(C)c3c2C)cc1,inactive
24,OC(c1ccc(F)cc1)c1ncc(-c2cccc(C(F)(F)F)c2)[nH]1 (stereo not drawn),inactive

row,Compound,Potency
1,Cc1oc(-c2cccc(NC(=O)c3ccccc3)c2)nc1CNC(=O)c1cnc2ccccn2c1=O,inactive
2,COc1ccc(NC(=O)C2Cc3c(-c4ccc5c(c4)OCO5)ccnc3O2)cn1 (stereo not drawn),inactive
3,Cc1ccc(NS(=O)(=O)c2cc3c(cc2Br)NC(=O)CO3)cc1C,inactive
4,CCOc1ccc(NC(=O)c2nc(SCC)ncc2Cl)cc1,inactive
5,CCS(=O)(=O)c1ncc(N(Cc2ccc(F)cc2)Cc2ccco2)c(C(=O)Nc2cc(C)ccc2C)n1,inactive
6,COc1cc(C)c(CN2CCc3nnc(C(C)NC(=O)c4cccnc4)n3CC2)cc1C (stereo not drawn),inactive
7,CCN1CCN(C(=O)N[C@@H](C(=O)N[C@@H]2C(=O)N3[C@@H]2SC(C)(C)[C@H]3C(=O)O)c2ccccc2)C(=O)C1=O,inactive
8,CCOC(=O)N(C)c1c(CC)nc2c(OCc3ccccc3C(=O)OC)cccn12,inactive
9,O=C(OCC(O)CO)c1ccccc1Nc1ccnc2c(C(F)(F)F)cccc12 (stereo not drawn),inactive
10,OC[C@@H]1CN(Cc2ccncc2)C[C@H](n2cnc3c(N4CCN(c5ccccc5)CC4)ncnc32)O1,inactive
11,COc1ccccc1C1CN(Cc2ccccc2O)Cc2ccccc2O1 (stereo not drawn),inactive
12,Oc1ccc(Br)cc1/C=N/Nc1ccccn1,0.251 µM (active)
13,CCCNC(=O)c1cc(C2CCCN(C(=O)c3ccc4c(c3)CCO4)C2)on1 (stereo not drawn),inactive
14,CCOC(=O)[C@]12CCCC=C1N(Cc1ccc3c(c1)OCO3)C(=O)[C@H](CC(=O)NCc1cccs1)C2,inactive
15,COc1cc(/C=C/C(N)=O)cc(OC)c1OC,inactive
16,COc1cc(=O)n2c(c1C(=O)N(C)Cc1nonc1C)CCN(C(=O)c1ccc(C)cc1C)CC2,inactive
17,CC(C)(C)c1ccc(S(=O)(=O)Nc2ccc(O)c(Sc3nc4ccccc4s3)c2)cc1,inactive
18,CC1(C)OC[C@@H](COC(=O)CCc2ccc(OC[C@@H](O)CNCCNC(=O)N3CCOCC3)cc2)O1,inactive
19,O=[N+]([O-])c1cc(S(=O)(=O)Nc2cccc(Cl)c2)ccc1N=Nc1c(O)[nH]c2ccccc12,28.2 µM (active)
20,COc1ccc(-n2c(CNC(=O)c3cc(C(F)(F)F)ccc3Cl)nnc2SC)cc1,inactive
21,CC1CCCN(CC(=O)Nc2cc(Cl)ccc2Oc2ccccc2)C1 (stereo not drawn),inactive
22,Cc1ncc2c(c1CNS(=O)(=O)N(C)C)CCN(C(=O)c1ccccc1F)C2,inactive
23,O=C(NC1=CC(=O)c2ccccc2C1=O)c1ccccc1,7.08 µM (active)
24,CCCS(=O)(=O)NCc1c(C)ncc2c1CCN(C(=O)c1ccc(F)c(F)c1)C2,inactive
